Shown are actives, neighbours in structure and some others; about 1.6% of the full set was active somewhere.
PABP polyA inh: PABP-poly(A) binding inhibition; PABP-poly(A) RNA binding, fluorescence polarization; inhibition, % at 35 µM; 290,000 compounds, 1% hits;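 also: calls also rest on retests at 20 µM and on dose response follow-up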
PABP1 MLLE inh: inhibitors of microRNA-mediated deadenylation, human PABP1 MLLE binding. GST-MLLE / FITC-PAM2 fluorescence polarization. inhibition, % at 20 µM. 360,000 compounds, 0.36% hits. AID 588489; in the data active = inhibition above about 35%, passing the limit was not always enough;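 also: plate controls were DMSO wells with GST-MLLE for no effect and wells lacking GST-MLLE protein for full effect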
eIF4E-4G inh: inhibitors of eIF4E and eIF4G interaction in translation initiation | P63073+Q04637 | TR-FRET eIF4E-eIF4GI(517-606) binding, 2 h | inhibition, % at 21.7 µM | 220,000 compounds, 0.37% hits | AID 782;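 active = inhibition above about 30%, limit read from the data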;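 also: 0% = full FRET control wells and 100% = background wells lacking eIF4GI fragment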
PERK inhibitor: human PERK inhibition, primary cell-based screen; Q9NZJ5; CHO PERK-DD fusion, SEAP luminescence translation reporter; inhibition, % at 5.6 µM; 220,000 compounds, 0.17% hits;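 active = inhibition above the mean inhibition of all tested compounds plus 3 SD, set separately per screening campaign, cut at about 2.9% in these data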;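 also: PERK kinase domain activated by AP20187 dimerizer at 100 nM; 0% = DMSO with dimerizer and 100% = rapamycin at 8.4 µM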
eIF4H FP inh: inhibitors of RNA binding by human eIF4H; inhibition, % at 35 µM; AID 2012; eIF4H fluorescence polarization binding assay; 290,000 compounds, 0.94% hits; Q15056;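 also: calls also rest on retests at 20 µM and on dose response follow-up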
* marks the source's active call; other numbers are inactive results; ? = inconclusive; nt = no result given; + = active, no number; [ ] = another dose, or the depositor's remark. Unless noted, no rule for the calls is given here.

SMILES | PABP polyA inh | PABP1 MLLE inh | eIF4E-4G inh | PERK inhibitor | eIF4H FP inh
O=C(NCc1cc(C(F)(F)F)cc(C(F)(F)F)c1)C1CC(c2ccccc2F)=NO1 (stereo not drawn) | nt | 6.6 | nt | nt | nt
COc1ccccc1NCN1C(=O)CCC1=O | -7.7 | -13.4 | nt | nt | -11.3
O=C(Nc1ccc(Cl)c(S(=O)(=O)N2CCOCC2)c1)c1cc(-c2ccccn2)nc2ccccc12 | -6.0 | -3.9 | 3.5 | -0.3 | 4.6
C/C(=N\NC(=O)c1ccc(C)cc1C)c1ccc2c(c1)Nc1ccccc1S2 | 3.7 | 6.4 | 3.6 | 0.1 | -11.9
CC(=O)c1cc(-c2ccccc2)[nH]c1N1CCOCC1 | 1.9 | 44.1* | 3.8 | 0.2 | 11.5
CCCC(=O)NC(=S)Nc1cccc(Cl)c1N1CCCC1 | 1.3 | 44.8* | -3.7 | -0.3 | 0.7
CCN(C(=O)C(C)N1C(=O)/C(=C/c2ccco2)SC1=S)C1CCS(=O)(=O)C1 (stereo not drawn) | 32.5* | 7.1 | nt | nt | 54.2*
O=c1c2c(ncn1CCO)nc1n2CCC1 | 20.1 | -2.4 | -1.1 | 2.0 | 0.4
COc1cccc(OC)c1C(=O)NC(=S)Nc1ccc2oc(=O)ccc2c1 | 5.4 | 11.8 | -4.0 | 0.8 | -10.2
CCOCC(=O)Nc1nnc(COc2ccc(Cl)cc2)s1 | -6.0 | 37.0* | 2.6 | 0.0 | 3.6
O=C(c1nc2ccccn2c1CN1CCCC(O)C1)N1CCN(C2CCCCC2)CC1 (stereo not drawn) | 27.6 | 42.2* | nt | nt | 22.4
Cc1c(C(=O)OCCOC(C)C)[nH]c2c1C(=O)CC(c1ccco1)C2 (stereo not drawn) | -6.9 | -4.2 | -2.0 | 0.6 | 59.1*
CN1C2C=C3C(C#N)=C(N)C(C#N)(C#N)[C@@H](c4cccs4)C3C1CC2 (stereo partly drawn) | 52.7* | 16.9 | -1.3 | 1.1 | 59.1*
O=C(Nc1nnc(C23CC4CC(CC(C4)C2)C3)s1)c1ccc(N2C(=O)CCC2=O)cc1 | 11.0 | 1.4 | 61.5*[fluorescence artefact?] | 0.7 | 43.7
COc1ccc2[nH]c(=O)c(CN(C3CCCCC3)C(c3nnnn3Cc3ccco3)C(C)C)cc2c1 (stereo not drawn) | 63.9* | -23.9 | 4.6 | 0.0 | 63.4*
C/C(=N\Nc1ccc([N+](=O)[O-])cc1)c1cc2ccccc2o1 | 11.4 | -136.0 | 3.9 | -0.6 | 56.7*
Fc1ccc(Br)cc1C1C=C(c2cccnc2)Nc2ncnn21 (stereo not drawn) | 14.1 | 47.8* | -0.8 | 0.4 | 4.8
Cc1cc(C(=O)CSc2ncnc3ccccc23)c(C)n1C1CC1 | nt | 10.5 | nt | nt | nt
CCN1CCN(C(=O)c2ccc3c(=O)n(Cc4ccccc4OC)c(=S)[nH]c3c2)CC1 | -10.4 | -65.5 | -10.8 | 0.1 | -7.1
C#CCOCCOCCOCCNc1nc(N2CCN(C(=O)[C@H](CCCN=C(N)N)n3cc(C(N)[C@@H](C)CC)nn3)CC2)nc(N2CCN(C(=O)[C@H](CCC(=O)O)n3cc([C@@H](N)CCCCN)nn3)CC2)n1 (stereo partly drawn) | nt | 17.9 | nt | nt | nt
O=C(O)CSc1cc(NS(=O)(=O)c2cccc([N+](=O)[O-])c2)c2ccccc2c1O | 16.5 | 43.5* | 23.7 | 0.4 | -6.4
COc1cccc(C2CC(c3cccc(OC)c3)n3nc(N)nc3N2)c1 (stereo not drawn) | -4.4 | -14.9 | 1.4 | 0.1 | -15.5
CCn1ccnc1CNC(=O)CC1C(=O)NCCN1Cc1ccc(OC)cc1OC (stereo not drawn) | -1.1 | 10.7 | -3.4 | 0.6 | 2.9
COc1ccc([N+](=O)[O-])cc1NC(=O)CCS(=O)(=O)c1ccc(Br)cc1 | 19.1 | 0.7 | nt | nt | 96.0*
O=C(NN=Cc1ccc(F)cc1)c1ccccc1NS(=O)(=O)c1cccs1 | nt | 2.9 | nt | nt | nt
SMILES | PABP polyA inh | PABP1 MLLE inh | eIF4E-4G inh | PERK inhibitor | eIF4H FP inh
COc1ccc([N+](=O)[O-])cc1/C=N/NC(=O)CNC(=O)c1cccc(F)c1 | -5.0 | -5.4 | 3.3 | 0.7 | -1.7
O=C1/C(=C/c2cccnc2)SC(=S)N1c1ccc(F)cc1 | -5.2 | 43.3* | -5.3 | 0.9 | 1.5
CCCCCC1CCC(C(=O)O)CC1 (stereo not drawn) | 5.0 | -0.4 | -4.6 | 1.6 | -0.6
O=C(O)c1cc(-c2ccc(/C=C3\NC(=O)N(c4ccccc4)C3=O)o2)ccc1Cl | 35.0 | -3.5 | 1.3 | 0.7 | 41.0
O=C(NC(=S)Nc1cccc2cc(O)ccc12)c1ccccc1Br | -4.9 | 33.3 | nt | nt | 0.9
Cc1cccc(NC(=O)CSc2ccc(-c3cccs3)nn2)c1C | -21.5 | -6.6 | 3.1 | 0.0 | -3.3
O=[N+]([O-])c1ccccc1SN(Cc1ccccc1)c1ccccn1 | 5.0* | 8.0 | -1.4 | 0.1 | 58.2*
Cc1ccccc1-n1c(SCC(=O)Nc2ccccc2)nc2nc3c(cc2c1=O)CCCC3 | 54.4 | -16.7 | -0.1 | -1.0 | +
O=C(NCc1ccc(Cl)cc1)c1ccc(CSc2nc3ccncc3[nH]2)cc1 | 0.9 | -12.5 | -3.7 | -0.6 | 1.4
CC(C)C(=O)Nc1c2c(nn1-c1ccc(F)cc1)CSC2 | -11.5 | -1.2 | nt | nt | 1.4

Screening data from PubChem.
